FLuc inh: Firefly luciferase inhibition profiling of diverse chemical library using quantitative high-throughput screening; Luciferin 4-monooxygenase (Photinus pyralis), P08659; purified P. pyralis luciferase, luminescence, biochemical; Potency, µM (highest dose often 115 µM), most hits filed as inhibitors; 2.5% of 76,000 active; AID 1347043, 2019; note: nearly all actives have a fitted effect of over 65% in size
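Luminescence read by CCD imaging after purified firefly luciferase (10nM final) was added to substrate buffer holding 10uM D-luciferin and 10uM ATP, pH 7.5, pre-dosed with compound.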
NIH3T3 tox: Cytotoxic Profiling in NIH 3T3 Cell Line of Diverse Libraries Using Quantitative High-Throughput Screening. 4.3% of 94,000 active. Potency, µM (top dose mostly 96.7 µM), without a hit: top-dose activity change, negative = cytotoxicity, most hits filed as inhibitors. NIH 3T3 viability, CellTiter-Glo ATP luminescence, 48-72 h. AID 1345082, 2018; note: nearly all actives have a fitted effect of over 55% in size
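ATP-dependent luminescence (CellTiter-Glo) served as the viability signal for NIH 3T3 cells treated with compound for 48 or 72 hr at 37 °C.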
hNpr1 antagonist: Natriuretic polypeptide receptor (hNpr1) antagonism - Primary qHTS; Atrial natriuretic peptide receptor 1 (Homo sapiens), P16066; Potency, µM (titrated, usually from 46.3 µM), inactives show at the top dose activity change, negative = inhibition, most hits filed as inhibitors; HEK293 hNpr1 GloSensor cGMP, ANP-stimulated luminescence; 1.6% of 76,000 active; calls by dose curve; note: nearly all actives have a fitted effect of over 60% in size
Target sequence (P16066 whole entry, looked up): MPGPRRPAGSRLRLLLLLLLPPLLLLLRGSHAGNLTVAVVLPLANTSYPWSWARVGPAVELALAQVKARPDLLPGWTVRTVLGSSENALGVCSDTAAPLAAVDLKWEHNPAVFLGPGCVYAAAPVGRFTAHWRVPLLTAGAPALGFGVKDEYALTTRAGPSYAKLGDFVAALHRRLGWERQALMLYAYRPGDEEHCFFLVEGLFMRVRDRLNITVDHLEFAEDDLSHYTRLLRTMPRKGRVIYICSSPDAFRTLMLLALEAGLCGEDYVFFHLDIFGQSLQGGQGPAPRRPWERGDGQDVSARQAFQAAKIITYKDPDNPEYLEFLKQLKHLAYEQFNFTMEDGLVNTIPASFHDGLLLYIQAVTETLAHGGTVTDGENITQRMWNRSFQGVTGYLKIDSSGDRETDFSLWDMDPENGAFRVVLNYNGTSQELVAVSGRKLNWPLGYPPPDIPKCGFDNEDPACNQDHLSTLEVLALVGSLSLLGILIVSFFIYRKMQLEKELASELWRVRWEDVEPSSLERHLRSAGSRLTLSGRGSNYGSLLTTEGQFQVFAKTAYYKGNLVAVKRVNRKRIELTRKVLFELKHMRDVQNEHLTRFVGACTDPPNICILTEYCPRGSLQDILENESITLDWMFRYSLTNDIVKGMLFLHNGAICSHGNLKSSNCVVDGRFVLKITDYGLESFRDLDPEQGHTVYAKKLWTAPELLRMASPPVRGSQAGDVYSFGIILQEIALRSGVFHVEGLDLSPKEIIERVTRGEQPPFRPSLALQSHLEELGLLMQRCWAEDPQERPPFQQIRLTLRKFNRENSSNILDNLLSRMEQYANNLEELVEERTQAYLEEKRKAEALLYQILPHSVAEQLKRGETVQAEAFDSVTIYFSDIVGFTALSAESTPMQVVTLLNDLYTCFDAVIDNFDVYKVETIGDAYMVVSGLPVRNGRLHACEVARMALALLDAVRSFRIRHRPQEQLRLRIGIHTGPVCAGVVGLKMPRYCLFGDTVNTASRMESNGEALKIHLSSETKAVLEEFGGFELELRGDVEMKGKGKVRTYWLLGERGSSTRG
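Compound pre-incubated 30 min at room temperature on GloSensor-loaded HEK293 cells stably carrying hNpr1 and the pGS-40F cGMP biosensor. Stimulation uses hNppA at 0.1 nM final; luminescence is taken at baseline and 20 min post-agonist.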
HEK cytotox: Cytotoxic Profiling in HEK 293 Cell Line of Diverse Libraries Using Quantitative High-Throughput Screening; 6.6% of 94,000 active; Potency, µM (doses to about 115 µM), for the others: at the highest dose activity change, negative = cytotoxicity, actives largely listed as inhibitors; HEK 293 viability, ATP luminescence (CellTiter-Glo), 48-72 h; note: nearly all actives have a fitted effect of over 60% in size
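Read-out: CellTiter-Glo ATP luminescence. Cells: HEK 293, 250 cells/well. Exposure: 48 or 72 hr, 37 degree Celsius.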
An asterisk follows results filed as active; i = inactive; u = inconclusive; x = not tested or not shown; [ ] = remark or other dose. A selection: hits, their analogues and other compounds. The true share with any hit is near 11%. Unless noted, calls come from the whole dose curve; as a rule, active = well fitted curve in the direction sought with a large enough effect; inconclusive = small, poorly fitted or top-dose-only effect, or another doubt; inactive = no such curve, though single readings can be large; an effect the other way counts as inactive or inconclusive. % is set by controls: 0 for no effect and ±100 for the full control effect; potency is the fitted concentration of half-maximal effect.

SMILES | FLuc inh | NIH3T3 tox | hNpr1 antagonist | HEK cytotox
O=c1cc(N2CCOCC2)oc2c(Nc3ccccc3)nccc12 | i | 39.8µM* | 2.2%[70.6 µM] | -13.8%[172 µM]
CCc1nc2c(c(-c3ccc(Cl)cc3)n1)CCN(Cc1ccc(OC)cc1)CC2 | i | u | 1.6% | u
Cc1nn(-c2ccccc2)c2c1C(C(C)C)N(C1CCN(C(=O)Cc3cccc(Cl)c3)C1)C2=O (stereo not given) | x | 35.5µM* | x | 44.7µM*
O=C(Nc1cc(F)c(F)c(F)c1)N1CCC(OC2CCN(Cc3ccccc3)CC2)CC1 | i | 35.5µM* | -16.3% | u
COc1ccc(-c2cnc3[nH]cc(CC(=O)Nc4ccncc4)c3c2)cc1 | i | 31.6µM* | u | u
COc1ccc(CN2C[C@H]3CN(Cc4ccc(C(F)(F)F)cc4)CCN3C2=O)cc1 | i | u | u | u
COc1ccccc1Nc1ccnc(N2CCCC(C(=O)NC(C)C)C2)n1 (stereo not given) | x | 44.7µM* | x | u
CCc1nc2c(c(-c3ccc(Cl)cc3)n1)CN(Cc1cccc3ccccc13)CC2 | i | 31.6µM* | 0.4% | 79.4µM*
COc1ccccc1CC(=O)N1CCN(c2cc(-c3cccs3)[nH]n2)CC1 | i | u | u | 39.8µM*
COc1ccccc1-c1cccc(CN2CCC(NC(=O)N(C)C)CC2)c1 | x | u | x | 79.4µM*
COCCNC(=O)c1c(C)noc1-c1cc(OC)c(OC)c(OC)c1 | i | -3.8% | 3.6% | -0.9%
Cc1noc2c(NCc3cccnc3)cc(-c3cccc(C(F)(F)F)c3)nc12 | i | 79.4µM* | -4.9%[70.6 µM] | 100µM*
COc1ccccc1C(=O)NC1CCN(Cc2cccc(-c3ccccc3OC)c2)CC1 | x | u | x | 44.7µM*
CC(=O)Nc1cccc(-c2cnc3n[nH]c(-c4ccc5c(c4)OCO5)c3n2)c1 | u | 25.1µM* | -26.1%[70.6 µM] | 22.4µM*
Cc1ccc(C(=O)NC2CCCN(c3cc(-c4ccc(Cl)cc4)[nH]n3)C2)cn1 (stereo not given) | u | u | -3.8% | 28.2µM*
O=C(c1ccc(Cl)cc1)N1CC2(CCN(Cc3ccc(Cl)cc3)CC2)Cc2ccccc21 | x | 35.5µM* | x | 39.8µM*
CCc1ccc(NC(=O)c2ccc(Cn3ccn4nc5c(c4c3=O)CCCC5)cc2)cc1 | u | u | -18.9% | 20µM*
CN1C(=O)C2(CCN(Cc3ccsc3)C2)c2ccccc21 (stereo not given) | i | u | 0.0%[70.6 µM] | u
CC1(c2ccccc2)N(Cc2ccccc2)C(=O)OC12CCN(C(=O)CN1CCOCC1)CC2 (stereo not given) | i | 14.1µM* | -4.5% | 3.9%
COc1cccc(C(=O)Nc2ccc3c(c2)CN(Cc2cccc(OC)c2OC)C(=O)CO3)c1 | u | -24.3% | -2.4% | 44.7µM*
COc1ccc(-c2cnc3[nH]cc(CC(=O)NCCc4ccccn4)c3c2)cc1 | i | u | 3.5%[70.6 µM] | -22.7%[172 µM]
Cc1ccc([S+](=O)([O-])N2CCCC2C(=O)N2CCC(N3CCOCC3=O)CC2)cc1 (stereo not given) | x | 4.2% | x | -5.1%
COc1ccc(C(=O)Nc2ccc([C@H]3OCC(=O)N(Cc4nccn4C)[C@@H]3CO)cc2)cc1 | 39.8µM* | -15.9% | 6.0% | -18.3%
Cc1nn(-c2ccccc2)c2c1C(C1CC1)N(C1CCN(Cc3ccc(C#N)cc3)CC1)C2=O (stereo not given) | x | -9.2% | x | 2.3%
Cc1cccc(-c2cccc(CN3CCC(NC(=O)c4cccc(Cl)c4)CC3)c2)c1 | x | 20µM* | x | 28.2µM*
SMILES | FLuc inh | NIH3T3 tox | hNpr1 antagonist | HEK cytotox
COc1ccccc1C(=O)NC[C@@H]1C=C(C)[C@H](Cc2nc3ccccc3[nH]2)C[C@H]1C(C)C | i | 31.6µM* | u | u
COc1ccccc1-c1cc(C(=O)NC(C)C)nn2cccc12 | x | -11.5% | x | -18.6%
CC(C)S(=O)(=O)N1CCc2c(c(CN3CCOCC3)nn2C)C1 | x | -18.3% | x | -14.0%
CCc1cccc(NC(=O)C2CCN(C(=O)c3nnn4c3COC(c3ccc(C)cc3)C4)CC2)c1 (stereo not given) | 35.5µM* | 22.4µM* | -13.8% | 10µM*
O=C(Cc1c(F)cccc1Cl)NC1CCN(c2cc(-c3ccccc3)[nH]n2)CC1 | i | u | -16.9% | u
CC(=O)N1CCC2(CC1)OC(=O)N(Cc1ccccc1F)C2(C)c1ccccc1 (stereo not given) | i | 35.5µM* | -1.6%[70.6 µM] | -2.9%[172 µM]
COc1ccccc1-c1cccc(C(=O)N2CCC[C@H]2C(=O)NCc2ccccc2)c1 | x | -32.4% | x | u
Cc1cc(-c2cnc3[nH]cc(CC(=O)NCc4cccnc4)c3c2)ccn1 | i | u | 1.3%[70.6 µM] | u
O=C(Cc1ccc(Cl)cc1)NC1CCN(CCn2nc3n(c2=O)CCCC3)C1 (stereo not given) | x | i | x | i
CC1CCC2(CC1)OCC(C(=O)NCc1ccccc1F)N2C(=O)c1ccccc1F (stereo not given) | i | -23.6% | 5.4% | 79.4µM*
COc1ccc(-n2c(=O)c3c(n2Cc2ccccc2)CN(C(=O)c2cccc(O)c2)CC3)cc1 | i | u | 3.5% | -4.0%
O=C(Nc1c(F)cccc1F)N1CCOc2ccc(CN3CCc4ccccc4C3)cc2C1 | i | u | -2.4% | u
O=C(N[C@H]1CO[C@H]2[C@@H]1OC[C@@H]2n1cc(CC2CCCCC2)nn1)C1CCCCC1 | i | u | -17.9%[70.6 µM] | u
CC(=O)N1CCN(c2ccc3nnc(C)n3n2)CC1 | x | -11.0%[138 µM] | x | i
COc1ccccc1NC(=O)c1cc2c(n1C)CCN(Cc1cccc(C)c1)C2 | 31.6µM* | u | -0.1% | u
Cc1cc(=O)n(CC(=O)Nc2ccc(C)c(Cl)c2)c(N2CCc3ccccc3C2)n1 | i | u | -7.4% | u
O=C(Cc1ccccc1)N1CCCC2(CC(c3ccccc3)=NO2)C1 (stereo not given) | x | -7.1% | x | -1.0%
Oc1ccc(-c2nc(C3CC3)nc3c2CCN(Cc2ccccc2C(F)(F)F)CC3)cc1 | i | 31.6µM* | -0.2% | 31.6µM*
CCCCn1c(=O)c(C(=O)N2CCC(C#N)CC2)nc2cccnc21 | x | -24.3%[138 µM] | x | -9.8%[172 µM]
O=C(Nc1ccc2c(c1)CCC2)C1CCN(C(=O)c2ncn3c2COC(c2ccc(F)cc2)C3)CC1 (stereo not given) | 28.2µM* | i | 1.2% | 6.8%
CC(C)(C)c1nc(C(=O)NCc2cccnc2)n2ccncc12 | x | -23.8% | x | -6.9%
Cc1ccsc1CN(Cc1ccc(CN(C)S(C)(=O)=O)o1)CC(C)C | i | u | -7.4% | u
CC(C)CN1CCC[C@H]1c1nc(-c2ccnc(N3CCOCC3)c2)no1 | i | u | -6.4%[70.6 µM] | 89.1µM*
O=C(c1ccc(Cn2ccn3nc4c(c3c2=O)CCCC4)cc1)N1CCN(c2ccccc2F)CC1 | i | -23.7% | -1.4% | u
CC(=O)N1CCC(C(=O)N[C@H]2CCN3C(=O)N(c4ccc(OC(F)(F)F)cc4)C(=O)[C@@H]3C2)CC1 | i | -10.9% | -2.0% | -12.1%
O=c1c2c3c(nn2ccn1Cc1cc(F)ccc1F)CCCC3 | i | u | -6.2% | u

Screens (PubChem BioAssay)
